Data taken from PubChem BioAssay (NCATS).
Records with an inconclusive call do not appear. Calls of active or inactive are those of the source. The call rests on the fitted dose curve; in most records, active means well fitted cell-killing curve with a large enough effect; inconclusive means small, poorly fitted or top-dose-only effect, or effect the other way; inactive means no such curve, though single readings can be large or run the other way.
Potency means the concentration at half of the fitted maximal effect.

Assay: Quantitative High-Throughput drug screen in 47 multiple myeloma cell lines against the NCATS MIPE library collection: KMS12PE_JCRB cell viability assay (AID 1918972); further: nearly all actives have a fitted effect of over 30% in size
Details: KMS12PE myeloma viability, CellTiter-Glo ATP, 48 h; series mostly up to 45.8 µM; viability: at the top concentration
Procedure, shortened: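 CellTiter-Glo ATP luminescence gave viability after 48 h compound treatment at 37C of 500 multiple myeloma cells per well. Normalisation used DMSO-only wells as 100% and media-only wells as 0% viability; primary qHTS of approved and investigational drugs.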
With `CC(C)(C)COc1ccc(-n2cc(C(=O)O)cn2)cc1C#N` the “viability” value was 132% (inactive).
For `O=C(Nc1cc(Cl)cc2c1[nH]c1cnccc12)c1cccnc1`, the “viability” value was 89.5% (inactive).
With `OC[C@H]1O[C@@H](n2cnc3c2NC=NC[C@@H]3O)C[C@H]1O` the “viability” value was 98.3% (inactive).
For `Cc1cnc(C(=O)O)c[n+]1[O-]`, the “viability” value was 108% (inactive).
In the case of `CC(=Cc1ccccc1)C=C1SC(=S)N(CC(=O)O)C1=O`, the “viability” value is reported as 127% (inactive).
For `Nc1ncnc2c1ncn2[C@@H]1O[C@H](CO)C[C@@H]1O`, the “viability” value was 96.9% (inactive).
With `Cc1c(NC(=O)c2ccc(C(C)(C)C)cc2)cccc1-c1cn(C)c(=O)c(Nc2ccc(C(=O)N3CCOCC3)cc2)n1` the Potency was 5.26 µM (active).
In the case of `O=c1c(-c2ccc(O)cc2)coc2cc(O)ccc12`, the “viability” value is reported as 109% (inactive).
For `CC(=O)O[C@]1(C(C)=O)CC[C@@H]2[C@@H]3C[C@H](C)C4=CC(=O)CC[C@]4(C)[C@H]3CC[C@@]21C`, the “viability” value was 100% (inactive).
In the case of `O=C(NCc1ccncc1)C12C[C@H]3C[C@@H](C1)CC(c1ccc(Cl)cc1)(C3)C2`, the Potency is reported as 26.4 µM (active).
With `COc1ccc(-c2nc(N3CCOCC3)c3sc(CN(C)c4ncc(C(=O)NO)cn4)cc3n2)cn1` the Potency was 0.001 µM (active).
With `Nc1ncnc2c1ncn2[C@@H]1O[C@@H](CO)[C@H](O)[C@H]1O` the “viability” value was 107% (inactive).
In the case of `CNC1CCC(N(Cc2cccc(-c3ccncc3)c2)C(=O)c2sc3c(F)ccc(F)c3c2Cl)CC1` (stereo not drawn), the Potency is reported as 10.5 µM (active).
For `NC1=N[C@@]2(c3cc(NC(=O)c4ccc(F)cn4)ccc3F)COC[C@@H]2CS1`, the Potency was 1.05 µM (active).
For `c1cc(-c2sc(-c3ccncc3)c(-c3ccncc3)c2-c2ccncc2)ccn1`, the Potency was 2.96 µM (active).
With `CCOC(=O)O[C@]1(C(=O)OCCl)CC[C@@H]2[C@H]3CCC4=CC(=O)C=C[C@]4(C)[C@@H]3[C@@H](O)C[C@@]21C` the “viability” value was 127% (inactive).
In the case of `C[C@]12CC[C@@H]3c4ccc(O)cc4C[C@@H](CCCCCCCCCS(=O)CCCC(F)(F)C(F)(F)F)[C@H]3[C@H]1CC[C@H]2O` (stereo partly drawn), the Potency is reported as 7.43 µM (active).
In the case of `C[C@H](NC(=O)C(=O)Nc1ccccc1C(C)(C)C)C(=O)N[C@@H](CC(=O)O)C(=O)COc1c(F)c(F)cc(F)c1F`, the Potency is reported as 4.69 µM (active).
For `CC1CCC(C(=O)N(c2cc(C#CC(C)(C)C)sc2C(=O)O)C2CCC(O)CC2)CC1` (stereo not drawn), the “viability” value was 87.4% (inactive).
In the case of `Cc1cc(OCCCc2c(C(=O)O)n(Cc3cccnc3)c3c(-c4c(COc5ccc(N6CCN([S+](C)(=O)[O-])CC6)cc5)nn(C)c4C)cccc23)cc(C)c1Cl`, the Potency is reported as 6.62 µM (active).
With `O=C(NC1CCOCC1)c1ccc(-c2cc(-c3cn[nH]c3-c3ccccn3)ccn2)cc1` the “viability” value was 105% (inactive).
For `O=C(Nc1cccc(Br)c1)c1cccc(S(=O)(=O)N2CCCCCC2)c1`, the Potency was 10.5 µM (active).
For `Cc1ccn(-c2ccc(-c3ncco3)cc2)c(=O)c1-c1ccc2nc(N)ncc2c1`, the Potency was 5.26 µM (active).
In the case of `O=C(Nc1c(Cl)cncc1Cl)c1ccc(OC(F)F)c(OCC2CC2)c1`, the “viability” value is reported as 102% (inactive).
In the case of `COc1cccc2c1CCCC2CCCN1CCN(C2CCCCC2)CC1` (stereo not drawn), the Potency is reported as 16.6 µM (active).
With `COc1ccc(C2CC(c3ccccc3)=NN2c2ccc(S(N)(=O)=O)cc2)cc1` (stereo not drawn) the Potency was 11.8 µM (active).
With `CC1(C)S[C@H]2[C@H](NC(=O)[C@@H](N)c3ccc(O)cc3)C(=O)N2[C@@H]1C(=O)O` the Potency was 4.18 µM (active).
With `CC(=NNC(=S)N1CCC1)c1ccccn1` the Potency was 0.001 µM (active).
For `CN1CCN(CCOc2cc(OC3CCOCC3)c3c(Nc4c(Cl)ccc5c4OCO5)ncnc3c2)CC1`, the Potency was 14.8 µM (active).
For `O=C(OCC#CCSc1nnc(-c2cccc3ccccc23)o1)c1cc2ccccc2s1`, the “viability” value was 118% (inactive).
In the case of `CC=CC(=O)N(CC)c1ccccc1C`, the “viability” value is reported as 94.5% (inactive).

Assay: Quantitative High-Throughput drug screen in 47 multiple myeloma cell lines against the NCATS MIPE library collection: KMS20_JCRB cell viability assay (AID 1918973); further: nearly all actives have a fitted effect of over 45% in size
Details: CellTiter-Glo ATP, 48 h; series mostly up to 45.8 µM; viability (% of DMSO): at the top concentration
Procedure, shortened: (§1)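 CellTiter-Glo luminescence (ATP) after 48 h compound exposure, 37C/5% CO2; 500 cells/well; MIPE 4.0 approved/investigational drugs pinned in; DMSO = 100%, media only = 0% viability.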
With `CC(=Cc1ccccc1)C=C1SC(=S)N(CC(=O)O)C1=O` the “viability (% of DMSO)” value was 131% (inactive).
For `Nc1ncnc2c1ncn2[C@@H]1O[C@H](CO)C[C@@H]1O`, the “viability (% of DMSO)” value was 94.2% (inactive).
For `COc1ccc(-c2nc(N3CCOCC3)c3sc(CN(C)c4ncc(C(=O)NO)cn4)cc3n2)cn1`, the “viability (% of DMSO)” value was 1.75% (inactive).
With `CNC1CCC(N(Cc2cccc(-c3ccncc3)c2)C(=O)c2sc3c(F)ccc(F)c3c2Cl)CC1` (stereo not drawn) the Potency was 1.48 µM (active).
With `Oc1ccc(C2=Cc3ccc(O)cc3OC2)cc1` the Potency was 3.32 µM (active).
For `Cc1ccn(-c2ccc(-c3ncco3)cc2)c(=O)c1-c1ccc2nc(N)ncc2c1`, the Potency was 8.33 µM (active).
With `CN1CCN(CCOc2cc(OC3CCOCC3)c3c(Nc4c(Cl)ccc5c4OCO5)ncnc3c2)CC1` the Potency was 8.33 µM (active).
In the case of `CCNc1cc(NC2CCC(O)CC2)nc(Nc2ccc3c(ccn3Cc3ccccc3)c2)n1` (stereo not drawn), the Potency is reported as 37.2 µM (active).
For `CC=CC(=O)N(CC)c1ccccc1C`, the “viability (% of DMSO)” value was 124% (inactive).

Assay: Quantitative High-Throughput drug screen in 47 multiple myeloma cell lines against the NCATS MIPE library collection: KMS26_JCRB cell viability assay (AID 1918975); further: nearly all actives have a fitted effect of over 45% in size
Details: KMS26 myeloma cells viability, CellTiter-Glo ATP, 48 h; series mostly up to 45.8 µM; viability (% of DMSO): at the top concentration
Procedure, shortened: as §1
In the case of `COC[C@@H](c1ccc(C(F)(F)F)cc1)N1CCN(C2(C)CCN(C(=O)c3c(C)ncnc3C)CC2)C[C@H]1C`, the “viability (% of DMSO)” value is reported as 98.3% (inactive).
For `CC(C)(C)COc1ccc(-n2cc(C(=O)O)cn2)cc1C#N`, the “viability (% of DMSO)” value was 121% (inactive).
With `O=C(Nc1cc(Cl)cc2c1[nH]c1cnccc12)c1cccnc1` the Potency was 18.7 µM (active).
In the case of `OC[C@H]1O[C@@H](n2cnc3c2NC=NC[C@@H]3O)C[C@H]1O`, the “viability (% of DMSO)” value is reported as 129% (inactive).
For `CC(=Cc1ccccc1)C=C1SC(=S)N(CC(=O)O)C1=O`, the “viability (% of DMSO)” value was 135% (inactive).
In the case of `Nc1ncnc2c1ncn2[C@@H]1O[C@H](CO)C[C@@H]1O`, the “viability (% of DMSO)” value is reported as 127% (inactive).
For `Cc1c(NC(=O)c2ccc(C(C)(C)C)cc2)cccc1-c1cn(C)c(=O)c(Nc2ccc(C(=O)N3CCOCC3)cc2)n1`, the Potency was 16.6 µM (active).
In the case of `CC(=O)O[C@]1(C(C)=O)CC[C@@H]2[C@@H]3C[C@H](C)C4=CC(=O)CC[C@]4(C)[C@H]3CC[C@@]21C`, the Potency is reported as 23.5 µM (active).
With `COc1ccc(-c2nc(N3CCOCC3)c3sc(CN(C)c4ncc(C(=O)NO)cn4)cc3n2)cn1` the Potency was 0.0264 µM (active).
With `Nc1ncnc2c1ncn2[C@@H]1O[C@@H](CO)[C@H](O)[C@H]1O` the “viability (% of DMSO)” value was 93.4% (inactive).
In the case of `CNC1CCC(N(Cc2cccc(-c3ccncc3)c2)C(=O)c2sc3c(F)ccc(F)c3c2Cl)CC1` (stereo not drawn), the Potency is reported as 16.6 µM (active).
For `Oc1ccc(C2=Cc3ccc(O)cc3OC2)cc1`, the Potency was 8.33 µM (active).
With `C[C@]12CC[C@@H]3c4ccc(O)cc4C[C@@H](CCCCCCCCCS(=O)CCCC(F)(F)C(F)(F)F)[C@H]3[C@H]1CC[C@H]2O` (stereo partly drawn) the “viability (% of DMSO)” value was 128% (inactive).
In the case of `C[C@H](NC(=O)C(=O)Nc1ccccc1C(C)(C)C)C(=O)N[C@@H](CC(=O)O)C(=O)COc1c(F)c(F)cc(F)c1F`, the “viability (% of DMSO)” value is reported as 150% (inactive).
In the case of `Cc1cc(OCCCc2c(C(=O)O)n(Cc3cccnc3)c3c(-c4c(COc5ccc(N6CCN([S+](C)(=O)[O-])CC6)cc5)nn(C)c4C)cccc23)cc(C)c1Cl`, the Potency is reported as 20.9 µM (active).
For `O=C(NC1CCOCC1)c1ccc(-c2cc(-c3cn[nH]c3-c3ccccn3)ccn2)cc1`, the “viability (% of DMSO)” value was 159% (inactive).
For `O=C(Nc1c(Cl)cncc1Cl)c1ccc(OC(F)F)c(OCC2CC2)c1`, the “viability (% of DMSO)” value was 156% (inactive).
For `O=C(OCC#CCSc1nnc(-c2cccc3ccccc23)o1)c1cc2ccccc2s1`, the “viability (% of DMSO)” value was 125% (inactive).
